# Results as given in PubChem BioAssay AID493191 (Broad Institute, 2011).
# Among all 1,300 compounds or so, about 330 (25%) were called active. These entries were drawn from the full list. Results with a measured potency or affinity are listed apart. A number with no mark means an inactive call. The rule behind the calls is not given here.
# Experiment: MALME3 melanoma cell viability loss, dose response, orthogonal assay for MITF inhibitor project, CellTiter-Glo, cherry-picked (AID 493191)
# Details: CellTiter-Glo luminescence, 24 h; series mostly up to 35 µM; activity change, negative = inhibition: at the top concentration
row,Structure (SMILES),"activity change, negative = inhibition [%]"
1,NCCN1C(=O)S/C(=C\c2ccc3c(c2)OCO3)C1=O,-23.1
2,CC(C)S(=O)(=O)c1csc(C(=O)Nc2ccc(F)cc2)c1N,-5.06
3,O=C(NCc1ccc2c(c1)OCO2)c1cc(=O)[nH]c2ccccc12,3.43
4,CN(C)c1ccc(NC(=S)c2ccccn2)cc1,-23.9
5,N/C(=N\OC(=O)c1ccc(Cl)cc1Cl)c1ccncc1,1.53
6,Cc1ccc(-n2nnnc2Sc2nc([N+](=O)[O-])nn2C)c(C)c1,-5.23
7,Cc1ccc(-n2cc(CNCCCn3cccn3)c(-c3cccc(C)c3)n2)cc1,-48
8,C=C1C(=O)O[C@@]23[C@H]1CC[C@@H](C)[C@@H]2CC[C@@]1(C)O[C@@H]31,5.34
9,Cc1ccc(C2CC(C(F)(F)F)n3nc(C(=O)NCc4c(C)nn(C)c4C)c(Cl)c3N2)cc1 (stereo not given),-6.98
10,Cn1c(/C=C/c2ccc(Cl)cc2)nc2ccccc2c1=O,3.09
11,COc1cccc(-c2csc3ncnc(Sc4nnnn4C)c23)c1,-4.63
12,Cc1ccc(-c2noc(CN3CCCCC3)n2)cc1,3.33
13,O=C(Nc1ccc(N2CCOCC2)c(Cl)c1)c1cccc(F)c1,-0.402
14,C=CCn1cccc(C(=O)Nc2ccc(C)c(Cl)c2)c1=O,-0.506
15,Cc1ccc2nc(NC(=O)CSCC(=O)OCC(=O)c3ccccc3)sc2c1,2.77
16,O=C(O)c1ccc(N/N=C/c2ccc3nccnc3c2)cc1,-31.8
17,Clc1nccnc1N/N=C/c1ccc(Br)cc1,-22.2
18,CCSC1(SCC)N=C(N)C2(C#N)C(c3ccc(F)cc3)C12C#N (stereo not given),-37.6
19,O=C(COC(=O)c1ccc[nH]c1=O)Nc1ccc(N2CCCCC2)cc1,-7.21
20,CCOc1ccc(-c2nnc(-c3cccs3)o2)cc1OCC,10.4

row,Structure (SMILES),"activity change, negative = inhibition [%]"
1,CCOC(=O)C1(Cc2cccc(OC)c2)CCCN(C(=O)CSC)C1 (stereo not given),9.78
2,N/C(=N\OC(=O)c1cccc(F)c1)c1cccc([N+](=O)[O-])c1,14.9
3,COc1ccc(NC(C)C(=O)N/N=C/c2ccc([N+](=O)[O-])s2)cc1 (stereo not given),-67.8
4,O=C(Cc1ccccc1)NCC(=O)N/N=C/c1ccc([N+](=O)[O-])s1,-16.7
5,CCOc1ccc(NC(=O)CCC(=O)N/N=C/c2ccc([N+](=O)[O-])s2)cc1,-32.1
6,O=C(/C=C\c1ccccc1)NCC(=O)N/N=C/c1ccc(O)cc1O,0.032
7,Cc1onc(-c2ccccc2)c1C(=O)N/N=C/c1ccc([N+](=O)[O-])s1,-49.8
8,COc1ccc(-c2csc(N(C)C(=O)c3ccco3)n2)cc1,-12.4
9,COCCn1c(C)cc(C(=O)COC(=O)c2ccccc2Br)c1C,-0.877
10,CC(/C=C1\SC(=O)N(CCCC(=O)O)C1=O)=C\c1ccccc1,0.09
11,CCN(Cc1ccc(OC)c(F)c1)C(=O)CCl,-27.4
12,c1ccc(OCc2nc3ccccc3[nH]2)cc1,-10.5
13,N#CC1=C(c2ccccc2)/C(=C/c2ccccc2)OC1=O,-12
14,COc1cccc2c1C(=O)C=C(C)C2=O,-32.2
15,Cc1cc(C=C2C(=O)c3ccccc3C2=O)c(C)n1-c1ccccc1,-0.523
16,O=C(O)c1ccccc1C(=O)Nc1ccc(Oc2cccc3ccccc23)cc1,8.02
17,Cc1ccc(N2C(=O)c3ccc(N)cc3C2=O)cc1C,1.99
18,COc1ccc(/C=N/Nc2cc(C)nc(-n3nc(C)cc3C)n2)c(OC)c1,-34.1
19,O=C1CCC2S/C(=C/Nc3ccc(C(F)(F)F)cc3)C(=O)N12 (stereo not given),5.58
20,Cc1nc(C)c(C(=O)N/N=C/c2cc(Br)ccc2O)s1,-24.3

row,Structure (SMILES),"activity change, negative = inhibition [%]"
1,CC(C)C(=O)NC(c1ccco1)c1ccc2cccnc2c1O (stereo not given),-26.1
2,C=CCN=C1NN=C(c2ccc3c(c2)OCCO3)CS1,-32.5
3,C=CCn1c(C)cc(C2=NNC(=NC(C)(C)C)SC2)c1C,-17
4,COc1ccccc1NC(=O)c1cnc(SCC(=O)NCC2CCCO2)n(C)c1=O (stereo not given),-12
5,Cc1nc(Sc2nnnn2C)c2c3c(sc2n1)CCC3,-12.1
6,CCOCCCNC(=O)/C(C#N)=C/c1ccc(Cl)c([N+](=O)[O-])c1,-26.7
7,COCCNC(=O)/C(C#N)=C/c1cccc(/C=C(\C#N)C(=O)NCCOC)c1,-48.7
8,CCCOc1ccc(C(=O)Nc2ccc3c(c2)OCCO3)cc1,-0.116
9,CC1CCCC(NC(=O)NC(=O)CCl)C1C (stereo not given),-14.4
10,CCCc1ccc(-c2ccc(/C=C/C(=O)O)cc2)nc1,-14.1
11,COc1cc(OC)cc(C(=O)N[C@H](C(=O)Nc2nc3ccccc3[nH]2)C(C)C)c1,-12.2
12,CCCCNc1nc(=S)n(-c2ccccc2)c(C)c1C(C)=O,-0.88
13,Cc1cc(Br)ccc1OCc1nc(-c2cccnc2)no1,22.1
14,CCOC(=O)c1cc(-c2ccc(OC)cc2)n[nH]1,-1.15
15,CC(=O)COc1ccc2cc(-c3ccccc3)c(=O)oc2c1,5.42
16,COc1ccc(Cn2c(-c3ccc(C)cc3)c[n+]3ccccc23)cc1,-41.9
17,CC(=O)N(c1nnc(-c2cccc(C)c2)s1)C1CCCC1,1.3
18,O=C(Nc1ccc2nc(-c3ccccc3)[nH]c2c1)c1ccco1,-2.15
19,Cc1cccc(NC(=O)Cc2ccc(Br)cc2)n1,3.14
20,C/C(=N\NC(=O)Cc1ccc(Cl)cc1)c1ccccn1,-36.5
